Among the data in ChEMBL document CHEMBL1961873, “Compounds: GSK PKIS; Assays: Nanosyn kinase panel” (2012) are inhibition values, retold here.

Test [1] concerns the target T1, Serine/threonine-protein kinase TBK1 (Homo sapiens) (UniProt Q9UHD2).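 Further: values are mean inhibition of TBK1, screened as part of the GSK published kinase inhibitor set.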
T1 sequence (whole entry): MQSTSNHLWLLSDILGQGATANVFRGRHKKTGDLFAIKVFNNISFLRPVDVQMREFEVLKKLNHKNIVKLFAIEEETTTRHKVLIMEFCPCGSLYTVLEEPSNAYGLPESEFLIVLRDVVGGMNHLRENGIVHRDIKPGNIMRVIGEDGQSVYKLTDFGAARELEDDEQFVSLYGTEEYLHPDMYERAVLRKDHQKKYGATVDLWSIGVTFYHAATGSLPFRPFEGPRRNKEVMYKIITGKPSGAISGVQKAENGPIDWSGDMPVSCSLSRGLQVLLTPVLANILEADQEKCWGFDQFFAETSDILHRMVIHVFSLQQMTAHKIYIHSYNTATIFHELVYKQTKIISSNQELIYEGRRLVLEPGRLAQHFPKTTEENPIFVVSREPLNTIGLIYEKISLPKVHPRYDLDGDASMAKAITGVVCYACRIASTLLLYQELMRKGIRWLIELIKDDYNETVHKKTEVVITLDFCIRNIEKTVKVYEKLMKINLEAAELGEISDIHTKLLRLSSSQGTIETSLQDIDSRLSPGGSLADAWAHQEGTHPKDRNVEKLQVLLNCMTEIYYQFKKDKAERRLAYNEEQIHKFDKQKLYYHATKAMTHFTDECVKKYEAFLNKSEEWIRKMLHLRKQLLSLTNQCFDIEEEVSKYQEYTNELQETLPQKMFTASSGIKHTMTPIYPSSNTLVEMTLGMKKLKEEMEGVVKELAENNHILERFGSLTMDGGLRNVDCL
The conditions noted are these: at 1 µM.

In test [2] the target is T2, Testis-specific serine/threonine-protein kinase 1 (Homo sapiens) (UniProt Q9BXA7).
T2 sequence (whole entry): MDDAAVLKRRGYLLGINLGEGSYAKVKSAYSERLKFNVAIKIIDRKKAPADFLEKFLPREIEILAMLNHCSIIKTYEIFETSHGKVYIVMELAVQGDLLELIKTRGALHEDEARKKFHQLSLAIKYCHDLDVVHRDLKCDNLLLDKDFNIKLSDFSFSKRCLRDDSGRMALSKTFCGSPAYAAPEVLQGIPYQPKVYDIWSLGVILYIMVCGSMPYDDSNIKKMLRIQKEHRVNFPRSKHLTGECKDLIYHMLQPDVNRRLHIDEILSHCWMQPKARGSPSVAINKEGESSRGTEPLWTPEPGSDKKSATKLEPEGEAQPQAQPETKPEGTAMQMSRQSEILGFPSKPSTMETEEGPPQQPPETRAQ
Particulars: at 0.1 µM.

The target of test [3] is T2, Testis-specific serine/threonine-protein kinase 1 (Homo sapiens). The conditions noted are these: at 1 µM.
In test [4] the target is T3, Testis-specific serine/threonine-protein kinase 2 (Homo sapiens) (UniProt Q96PF2).
T3 sequence (whole entry): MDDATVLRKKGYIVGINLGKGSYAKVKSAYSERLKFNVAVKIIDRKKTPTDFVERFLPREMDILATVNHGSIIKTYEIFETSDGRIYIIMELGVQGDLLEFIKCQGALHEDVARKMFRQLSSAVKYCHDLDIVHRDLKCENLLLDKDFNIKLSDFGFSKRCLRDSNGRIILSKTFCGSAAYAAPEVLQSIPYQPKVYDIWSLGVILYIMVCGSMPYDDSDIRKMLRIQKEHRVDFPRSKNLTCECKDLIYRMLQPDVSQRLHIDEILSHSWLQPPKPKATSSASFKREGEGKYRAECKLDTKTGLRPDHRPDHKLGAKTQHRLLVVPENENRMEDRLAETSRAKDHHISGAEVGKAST
The conditions noted are these: at 0.1 µM.

Test [5] concerns the target T3, Testis-specific serine/threonine-protein kinase 2 (Homo sapiens). The conditions noted are these: at 1 µM.
Test [6] addresses Casein kinase I isoform alpha (Homo sapiens) (UniProt P48729). The conditions noted are these: at 0.1 µM.
The target is the same in test [7]. The conditions noted are these: at 1 µM.
Test [8] concerns the target Casein kinase I isoform gamma-1 (Homo sapiens) (UniProt Q9HCP0). The conditions noted are these: at 0.1 µM.
For test [9] the target is unchanged. Particulars: at 1 µM.
Test [10] concerns the target Casein kinase I isoform gamma-2 (Homo sapiens) (UniProt P78368). The conditions noted are these: at 0.1 µM.
Test [11] has the same target. Particulars: at 1 µM.
The target of test [12] is Casein kinase I isoform gamma-3 (Homo sapiens) (UniProt Q9Y6M4). Particulars: at 0.1 µM.
Test [13] has the same target. Particulars: at 1 µM.
In test [14] the target is Cyclin-dependent kinase 1 (Homo sapiens) (UniProt P06493). The conditions noted are these: at 0.1 µM.
The target is the same in test [15]. The conditions noted are these: at 1 µM.
Test [16] has as its target Cyclin-dependent kinase 2 (Homo sapiens) (UniProt P24941). The conditions noted are these: at 0.1 µM.
Test [17] shares this target. Particulars: at 1 µM.
Test [18] has the same target. Particulars: at 0.1 µM. This is another data set of the same source.
Test [19] has the same target. The conditions noted are these: at 1 µM. The source holds these as a separate data set.
Test [20] deals with CDK3/Cyclin E (Homo sapiens) (UniProt P24864+Q00526). The conditions noted are these: at 0.1 µM.
Sequence of CDK3/Cyclin E (Homo sapiens) (P24864 whole entry, looked up): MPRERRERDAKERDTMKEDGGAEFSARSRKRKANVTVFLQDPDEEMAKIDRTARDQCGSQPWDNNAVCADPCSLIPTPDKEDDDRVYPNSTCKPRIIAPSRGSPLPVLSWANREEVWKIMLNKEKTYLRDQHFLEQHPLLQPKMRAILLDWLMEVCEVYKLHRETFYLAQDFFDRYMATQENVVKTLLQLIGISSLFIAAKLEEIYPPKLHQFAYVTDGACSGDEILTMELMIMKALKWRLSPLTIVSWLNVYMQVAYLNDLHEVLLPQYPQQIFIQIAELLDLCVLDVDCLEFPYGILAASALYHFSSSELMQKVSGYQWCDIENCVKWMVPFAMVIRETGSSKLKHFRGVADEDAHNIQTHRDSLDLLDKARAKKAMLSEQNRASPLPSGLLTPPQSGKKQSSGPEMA
Sequence of CDK3/Cyclin E (Homo sapiens) (Q00526 whole entry, looked up): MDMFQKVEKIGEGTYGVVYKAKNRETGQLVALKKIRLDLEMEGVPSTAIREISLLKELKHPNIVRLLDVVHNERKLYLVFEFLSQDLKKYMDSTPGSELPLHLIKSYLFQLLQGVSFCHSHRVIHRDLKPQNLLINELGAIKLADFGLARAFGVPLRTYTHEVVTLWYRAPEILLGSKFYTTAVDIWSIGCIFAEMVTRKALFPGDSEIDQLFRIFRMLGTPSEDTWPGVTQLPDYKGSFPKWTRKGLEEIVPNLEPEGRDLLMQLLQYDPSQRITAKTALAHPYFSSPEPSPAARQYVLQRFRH

Sequence of Casein kinase I isoform gamma-2 (Homo sapiens) (P78368 whole entry, looked up, canonical isoform): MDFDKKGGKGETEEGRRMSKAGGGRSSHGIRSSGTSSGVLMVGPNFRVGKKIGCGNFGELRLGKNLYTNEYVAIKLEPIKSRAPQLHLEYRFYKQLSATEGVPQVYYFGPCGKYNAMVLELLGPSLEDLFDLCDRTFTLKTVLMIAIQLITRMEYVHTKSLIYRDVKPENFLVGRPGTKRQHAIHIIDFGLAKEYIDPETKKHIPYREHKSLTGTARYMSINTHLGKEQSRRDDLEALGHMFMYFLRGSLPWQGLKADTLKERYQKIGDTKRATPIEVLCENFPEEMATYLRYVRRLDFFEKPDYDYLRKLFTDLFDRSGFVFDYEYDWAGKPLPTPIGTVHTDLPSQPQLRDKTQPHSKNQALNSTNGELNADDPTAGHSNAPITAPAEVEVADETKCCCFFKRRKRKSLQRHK
Sequence of Casein kinase I isoform gamma-1 (Homo sapiens) (Q9HCP0 whole entry, looked up, canonical isoform): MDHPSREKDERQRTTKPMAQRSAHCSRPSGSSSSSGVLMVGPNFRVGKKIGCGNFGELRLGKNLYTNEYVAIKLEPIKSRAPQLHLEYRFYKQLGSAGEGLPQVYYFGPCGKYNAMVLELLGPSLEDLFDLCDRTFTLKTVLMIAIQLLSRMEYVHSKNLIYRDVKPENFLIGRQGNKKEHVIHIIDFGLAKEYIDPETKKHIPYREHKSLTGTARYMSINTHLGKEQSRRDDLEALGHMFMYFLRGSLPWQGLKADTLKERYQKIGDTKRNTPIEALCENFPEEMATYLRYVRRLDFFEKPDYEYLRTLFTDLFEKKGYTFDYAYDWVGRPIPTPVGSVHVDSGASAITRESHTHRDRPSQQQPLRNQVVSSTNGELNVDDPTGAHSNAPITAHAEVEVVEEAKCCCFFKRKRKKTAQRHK
Sequence of Casein kinase I isoform gamma-3 (Homo sapiens) (Q9Y6M4 whole entry, looked up, canonical isoform): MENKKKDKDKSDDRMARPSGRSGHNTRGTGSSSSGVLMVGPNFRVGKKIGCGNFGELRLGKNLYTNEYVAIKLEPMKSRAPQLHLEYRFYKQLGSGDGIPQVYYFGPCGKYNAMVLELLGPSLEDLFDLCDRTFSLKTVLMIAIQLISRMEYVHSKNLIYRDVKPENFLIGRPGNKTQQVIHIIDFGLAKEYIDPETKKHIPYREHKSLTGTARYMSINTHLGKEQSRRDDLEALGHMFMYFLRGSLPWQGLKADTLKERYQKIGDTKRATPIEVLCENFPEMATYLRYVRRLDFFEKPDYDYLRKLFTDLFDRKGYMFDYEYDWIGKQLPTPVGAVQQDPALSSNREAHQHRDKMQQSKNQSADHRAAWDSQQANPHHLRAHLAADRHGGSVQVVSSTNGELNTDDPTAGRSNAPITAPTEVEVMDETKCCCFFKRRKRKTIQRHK
Sequence of Cyclin-dependent kinase 1 (Homo sapiens) (P06493 whole entry, looked up): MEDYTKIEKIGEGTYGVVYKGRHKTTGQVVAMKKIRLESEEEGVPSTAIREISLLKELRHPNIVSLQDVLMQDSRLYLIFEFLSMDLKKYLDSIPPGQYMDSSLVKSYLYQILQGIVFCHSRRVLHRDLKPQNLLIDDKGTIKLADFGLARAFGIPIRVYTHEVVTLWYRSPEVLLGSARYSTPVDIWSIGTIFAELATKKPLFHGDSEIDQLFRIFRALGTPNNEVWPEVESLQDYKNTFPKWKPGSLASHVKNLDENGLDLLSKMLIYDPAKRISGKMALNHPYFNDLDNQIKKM
Sequence of Casein kinase I isoform alpha (Homo sapiens) (P48729 2-337 limits assumed): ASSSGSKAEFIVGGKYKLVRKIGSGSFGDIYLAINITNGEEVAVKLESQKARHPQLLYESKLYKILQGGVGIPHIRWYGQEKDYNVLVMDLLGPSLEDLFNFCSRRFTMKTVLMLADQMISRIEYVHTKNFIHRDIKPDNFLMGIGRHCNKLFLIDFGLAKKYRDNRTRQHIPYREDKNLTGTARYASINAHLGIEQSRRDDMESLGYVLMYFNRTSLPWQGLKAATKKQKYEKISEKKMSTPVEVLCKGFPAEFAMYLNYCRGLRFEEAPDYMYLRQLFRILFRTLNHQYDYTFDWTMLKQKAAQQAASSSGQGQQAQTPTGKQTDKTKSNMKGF

Regarding `Cc1ccc(NC(=O)CC2CC2)cc1-c1ccc(C(=O)NCC2CC2)cc1`, the inhibition (as a rule, the relative decrease from the control value, in per cent) in test [1] was 5.71%; in test [2], 3.65%; in test [3], 2.94%; in [4] it was 2.59%; in test [5] it was 1.29%; in test [6] it was 7.12%. Besides, the inhibition is 3.9% in test [7]; 1.42% in test [8]; 2.32% in test [9]; 2.95% in test [10]; 2.91% in [11]; 0.5% in test [12]. The inhibition in [13] is 2.08%; in test [14], -0.23%; in test [15] it was 0.76%; in [16], -1.15%; in [17], -1.13%; in [18], 1.18%. Moreover, the inhibition in test [19] worked out at 2.92%; in test [20], 1.73%.

For the compound `CC(C)c1ccc2c(c1)NC(=O)/C2=N/Nc1ccc(S(N)(=O)=O)cc1`, the inhibition is -0.26% in test [1]; -0.2% in test [2]; 1.24% in test [3]; 0.12% in test [4]; 0.46% in test [5]; 0.06% in test [6]. Further, the inhibition in [7] is 0.18%; in [8], 0.11%; in test [9] it was 0.56%; in test [10], 0.63%; in [11] it was 0.09%; in test [12], 1.05%. Besides, the inhibition was determined as 0.02% in test [13]; 2.52% in test [14]; 6.84% in [15]; 5.99% in test [16]; 28.9% in test [17]; 3.16% in test [18]. The inhibition in test [19] stood at 18.9%; in [20], 1.54%.

Consider `COc1cccc(-n2nc(C)c3c(N/N=C(\C)c4ccncc4)ncnc32)c1`, for which the inhibition in test [1] was -1.57%; in test [2], 1.47%; in test [3], 1.88%; in [4], -0.53%; in test [5], -0.42%; in test [6] it was -1.81%. Moreover, the inhibition in test [7] is 0.17%; in test [8] it was 0.02%; in test [9] it was 0.62%; in test [10], 0.14%; in test [11] it was 0.28%; in test [12], -0.15%. Besides, the inhibition is -0.59% in [13]; 0.65% in test [14]; 2.77% in test [15]; 1.78% in test [16]; 7.56% in [17]; 1.09% in test [18]. Moreover, the inhibition was 2.33% in test [19] and -0.92% in [20].

Regarding `Nc1nccc(-c2c(-c3ccc(F)cc3)nn3cc(C(F)(F)F)ccc23)n1`, the inhibition in [1] is -0.2%; in test [2] it was 0.37%; in test [3] it was 1.13%; in test [4] it was 0.32%; in [5], -0.24%; in test [6], 0.88%. Also, the inhibition stood at 10.8% in [7]; 0.74% in test [8]; 2.65% in test [9]; 0.3% in test [10]; 1.13% in [11]; 0.79% in [12]. The inhibition is 1.7% in test [13]; 1.22% in test [14]; 0.47% in test [15]; -0.36% in test [16]; -2.27% in [17]; -0.77% in test [18]. The inhibition is 0.2% in test [19] and -0.58% in [20].

As for `Nc1nccc(C#Cc2cncnc2Nc2ccc(OCc3cccc(F)c3)c(Cl)c2)n1`, the inhibition in [1] is 9.39%; in test [2], 2.97%; in test [3] it was 1.86%; in test [4] it was 1.69%; in test [5] it was -1.18%; in [6] it was 4.12%. Moreover, the inhibition came to 5.01% in test [7]; 3.44% in [8]; 4.16% in test [9]; 2.25% in [10]; 3.89% in test [11]; 3.42% in [12]. Further, the inhibition is 3.02% in test [13]; 0.61% in [14]; 2.58% in test [15]; 1.73% in test [16]; 1.37% in test [17]; 3.74% in test [18]. The inhibition in test [19] was 5.25%; in [20], 1.09%.

With `CC(C)c1ccc(Nc2nccc(-c3cnn4ncccc34)n2)cc1`, the inhibition in [1] is 13.9%; in [2], 3.15%; in test [3], 5.95%; in [4] it was 2.67%; in [5] it was 0.57%; in [6], -5.73%. The inhibition in test [7] was determined as 12.9%; in test [8], 2.02%; in test [9], 8.9%; in test [10] it was 3.16%; in test [11] it was 24.9%; in test [12], 1.13%. Moreover, the inhibition in test [13] turned out to be 13.6%; in test [14], 21.5%; in test [15] it was 64%; in test [16] it was 19.8%; in test [17], 78.7%; in test [18], 22.8%. Also, the inhibition in test [19] came to 64.5%; in test [20], 1.82%.

Turning to `Cc1ccc2c(-c3ccnc(Nc4cccc(C(F)(F)F)c4)n3)c(-c3ccccc3)nn2n1`, the inhibition in test [1] turned out to be 4.86%; in test [2], 3.88%; in test [3] it was 4.11%; in [4], 1.4%; in [5], 2.15%; in [6], 15.3%. The inhibition in test [7] turned out to be 59.2%; in [8] it was 5%; in test [9], 14%; in test [10] it was 3.82%; in test [11], 12%; in [12], 4.25%. The inhibition in test [13] came out at 24.8%; in [14], 3.78%; in [15] it was 3.79%; in test [16], 4.09%; in [17] it was 3.14%; in [18] it was 2.95%. Moreover, the inhibition in [19] was 7.4%; in test [20] it was -1.21%.
